In assay [1] the target is Rap guanine nucleotide exchange factor 3 (Homo sapiens) (UniProt O95398). As to the kind of experiment: Confirmatory qHTS for antagonist of cAMP-regulated guanine nucleotide exchange factor 3 (EPAC1) (AID 1645880). Note: nearly all actives have a fitted effect of over 55% in size. Note: potency is the fitted concentration of half-maximal effect. Summed up:
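Released BODIPY-GDP fluoresces less than Rap1-bound BODIPY-GDP; the signal is followed at 480/540 nm at 5-min intervals over 30 min, after 5 min at room temperature. Reactions contain 100 nM EPAC1, 250 nM RAP1B-BODIPY-GDP and 50 uM GDP; results are normalized to ATA and DMSO.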
(qHTS replaces the single test concentration by a dilution series.)

The target is the same in assay [2]. Kind of assay: Confirmatory qHTS for agonist of cAMP-regulated guanine nucleotide exchange factor 3 (EPAC1) (AID 1645881).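 Note: EPAC1 catalysed release of BODIPY-GDP from Rap1B seen as fluorescence loss; 100% = effect of cAMP agonist control; nearly all actives have a fitted effect of over 75% in size.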
Assay [3] deals with Rap guanine nucleotide exchange factor 4 (Homo sapiens) (UniProt Q8WZA2). Kind of assay: Confirmatory qHTS for agonist of cAMP-regulated guanine nucleotide exchange factor 4 (EPAC2) (AID 1645884).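 Note: nucleotide exchange releases bodipy-GDP from Rap1 and this lowers its fluorescence; % is set by controls: 0 for no effect and ±100 for the full control effect; nearly all actives have a fitted effect of over 65% in size.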
The target is the same in assay [4]. As to the kind of experiment: Confirmatory qHTS for antagonist of cAMP-regulated guanine nucleotide exchange factor 4 (EPAC2) (AID 1645885). For activity change, negative = inhibition: % is set by controls: 0 for no effect and ±100 for the full control effect. Note: nearly all actives have a fitted effect of over 25% in size. Note: potency is the fitted concentration of half-maximal effect.
Assay [5] has as its target Rap guanine nucleotide exchange factor 3 (Homo sapiens) (UniProt O95398). As to the kind of experiment: Counterscreen qHTS for antagonist of cAMP-regulated guanine nucleotide exchange factor 3 (EPAC1) (AID 1645888). Note: % of control where 0% means no effect. Summed up:
(§1)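 Rap1B-BODIPY-GDP 250 nM + GDP 50 uM; cpds 7-pt, final 9.74 nM–152 uM (activator mode) or from 7.32 nM upwards (inhibitor mode); RT; FI 480/540 nm at 5 and 30 min, then ± cAMP, reread.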
For orientation: The purpose of a counterscreen is to sort out artefacts and off-target activity.

Assay [6] has the same target. As to the kind of experiment: Counterscreen qHTS for agonist of cAMP-regulated guanine nucleotide exchange factor 3 (EPAC1) (AID 1645889). Note: % of control where 0% means no effect; nearly all actives have a fitted effect of over 40% in size. Summed up: as §1

The values below come from PubChem BioAssay (NCATS).

Inconclusive results are not listed. Values without a mark were called inactive. Calls of active or inactive are those of the source. Calls come from the whole dose curve; as a rule, active = well fitted curve in the direction sought with a large enough effect; inconclusive = small, poorly fitted or top-dose-only effect, or another doubt; inactive = no such curve, though single readings can be large; an effect the other way counts as inactive or inconclusive.

Rap guanine nucleotide exchange factor 4 (Homo sapiens), sequence (Q8WZA2 whole entry, looked up): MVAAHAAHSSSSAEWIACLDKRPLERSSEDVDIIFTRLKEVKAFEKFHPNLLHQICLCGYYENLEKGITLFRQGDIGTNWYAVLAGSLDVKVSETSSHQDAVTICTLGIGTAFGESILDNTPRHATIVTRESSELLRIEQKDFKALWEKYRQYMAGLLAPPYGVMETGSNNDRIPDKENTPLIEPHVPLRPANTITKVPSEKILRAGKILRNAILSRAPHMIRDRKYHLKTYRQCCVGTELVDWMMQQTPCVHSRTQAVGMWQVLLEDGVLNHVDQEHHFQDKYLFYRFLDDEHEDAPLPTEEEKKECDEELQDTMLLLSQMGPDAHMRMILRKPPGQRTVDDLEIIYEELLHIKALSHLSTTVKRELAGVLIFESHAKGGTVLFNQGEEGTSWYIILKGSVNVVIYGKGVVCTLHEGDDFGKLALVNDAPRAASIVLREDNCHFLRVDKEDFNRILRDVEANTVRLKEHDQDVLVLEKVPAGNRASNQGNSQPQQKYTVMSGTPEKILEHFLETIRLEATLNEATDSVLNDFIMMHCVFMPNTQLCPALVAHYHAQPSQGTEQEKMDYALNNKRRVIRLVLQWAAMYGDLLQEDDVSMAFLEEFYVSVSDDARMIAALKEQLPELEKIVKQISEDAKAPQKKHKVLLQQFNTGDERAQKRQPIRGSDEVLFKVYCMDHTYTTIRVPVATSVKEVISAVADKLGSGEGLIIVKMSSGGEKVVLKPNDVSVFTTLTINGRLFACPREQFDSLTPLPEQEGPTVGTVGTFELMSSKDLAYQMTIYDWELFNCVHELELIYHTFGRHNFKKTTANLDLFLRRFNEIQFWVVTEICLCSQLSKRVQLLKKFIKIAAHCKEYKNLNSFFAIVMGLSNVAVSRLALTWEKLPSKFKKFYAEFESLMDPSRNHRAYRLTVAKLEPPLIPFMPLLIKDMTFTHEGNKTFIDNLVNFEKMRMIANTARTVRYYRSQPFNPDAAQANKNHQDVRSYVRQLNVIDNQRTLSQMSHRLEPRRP
Rap guanine nucleotide exchange factor 3 (Homo sapiens), sequence (O95398 whole entry, looked up): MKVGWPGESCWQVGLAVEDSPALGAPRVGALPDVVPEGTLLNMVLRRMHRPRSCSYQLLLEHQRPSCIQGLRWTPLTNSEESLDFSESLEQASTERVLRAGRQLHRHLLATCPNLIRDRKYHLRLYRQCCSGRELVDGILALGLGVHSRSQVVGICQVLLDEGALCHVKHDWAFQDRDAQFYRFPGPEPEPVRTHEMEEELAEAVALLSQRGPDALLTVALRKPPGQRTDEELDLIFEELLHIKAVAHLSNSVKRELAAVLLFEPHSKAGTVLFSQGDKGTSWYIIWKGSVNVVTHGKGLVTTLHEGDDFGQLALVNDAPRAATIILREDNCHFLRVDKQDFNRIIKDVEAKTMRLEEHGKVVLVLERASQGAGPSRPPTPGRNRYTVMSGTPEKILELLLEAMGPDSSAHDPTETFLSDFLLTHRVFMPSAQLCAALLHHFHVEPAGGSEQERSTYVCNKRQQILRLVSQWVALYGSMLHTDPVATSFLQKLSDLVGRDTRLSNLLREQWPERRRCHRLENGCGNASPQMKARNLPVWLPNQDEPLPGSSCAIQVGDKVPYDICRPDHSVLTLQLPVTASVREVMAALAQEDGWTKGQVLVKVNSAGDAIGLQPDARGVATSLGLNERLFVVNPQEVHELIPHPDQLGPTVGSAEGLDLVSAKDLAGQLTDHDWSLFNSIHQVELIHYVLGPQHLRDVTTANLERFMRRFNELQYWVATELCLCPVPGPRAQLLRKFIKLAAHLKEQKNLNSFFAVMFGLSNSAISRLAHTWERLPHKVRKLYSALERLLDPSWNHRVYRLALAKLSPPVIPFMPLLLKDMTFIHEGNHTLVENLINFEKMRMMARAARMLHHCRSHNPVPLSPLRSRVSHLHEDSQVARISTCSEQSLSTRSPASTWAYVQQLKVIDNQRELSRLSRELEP

On to `CCc1cccc2cc3c(N)c(C(=O)Nc4ccc(S(=O)(=O)N5CCCC5)cc4)sc3nc12`, for which the Potency in assay [1] is 75.7 µM (active); in assay [4] it was 67.5 µM (active). Besides, the Potency result in assay [2], in assay [3], in assay [5] and in assay [6] was “inactive” throughout.
On to `O=[N+]([O-])c1cc([N+](=O)[O-])c2oc(-c3ccccc3)c(Br)c2c1O`, for which the Potency was 2.69 µM (active) in assay [1] and 3.01 µM (active) in assay [4]. The Potency entry in assay [2], in assay [3], in assay [5] and in assay [6] was “inactive” in each case.
`Cc1cccc(C2c3[nH]c4ccccc4c3CCN2Cc2cccn2-c2ncccn2)c1` (stereo not given): the Potency entry in assay [1], in assay [2] and in assay [4] was “inactive” throughout. Also, the activation in assay [3] is -1.28% [at 17.1 µM, percent relative to cAMP agonist control]; in assay [6], 17.6% [at 30.8 µM]. Besides, the activity change, negative = inhibition in assay [5] was -4.15% [at 30.8 µM].
Turning to `Cc1noc(C)c1CSc1ncnc2sc(C)c(C)c12`, the Potency result in assay [1], in assay [2], in assay [3], in assay [4], in assay [5] and in assay [6] was “inactive” in each case.
Consider `CCOc1ccc(-n2c(SCC(=O)Nc3ccccc3OC)nc3c(oc4ccccc43)c2=O)cc1`, for which the Potency result in assay [1], in assay [2], in assay [3], in assay [4], in assay [5] and in assay [6] was “inactive” in each case.
With `COc1cccc(-n2nnc3c(=O)n(C/C=C/c4ccccc4)cnc32)c1`, the Potency entry in assay [1], in assay [2] and in assay [4] was “inactive” throughout. Further, the activation is 6.54% [at 17.1 µM, percent relative to cAMP agonist control] in assay [3] and 17.3% [at 30.8 µM] in assay [6]. In assay [5], the activity change, negative = inhibition is 2.95% [at 30.8 µM].
Consider `Cc1nn(CCc2nn[nH]n2)c2nc(-c3ccc(C4CCCCC4)cc3)cc(C(F)(F)F)c12`, for which the Potency in assay [1] is 21.3 µM (active). Besides, the Potency entry in assay [2], in assay [3], in assay [4], in assay [5] and in assay [6] was “inactive” throughout.
Turning to `N#CC(C(=O)NCc1ccco1)c1nc2ccccc2nc1N1CCOCC1` (stereo not given), the Potency result in assay [1], in assay [2] and in assay [4] was “inactive” in each case. Also, the activation in assay [3] was 4.26% [at 17.1 µM, percent relative to cAMP agonist control]; in assay [6] it was 19.4% [at 30.8 µM]. Moreover, the activity change, negative = inhibition in assay [5] was -11.6% [at 30.8 µM].
For `O=[N+]([O-])c1ccc(Cc2ccccn2)c([N+](=O)[O-])c1`, the Potency result in assay [1], in assay [2], in assay [3], in assay [5] and in assay [6] was “inactive” in each case. Also, the outcome in assay [4] is “inactive; activator; fitted 0.12 uM [at 12.7 µM]”.
Turning to `CCC(=O)N1c2nc(C(C)C)nn2C2(CCCCC2)[C@@H]2CCCC[C@@H]21`, the Potency entry in assay [1], in assay [2], in assay [3], in assay [5] and in assay [6] was “inactive” throughout. Besides, the outcome in assay [4] was “inactive [at 12.7 µM]”.
`CCSc1nc2ccccc2c(OCc2ccccc2Cl)c1C(=O)OC`: the Potency result in assay [1], in assay [2], in assay [3], in assay [4], in assay [5] and in assay [6] was “inactive” in each case.
In the case of `CCOc1ccc(NC(=O)CN(C)C(=O)c2ccccc2SCc2c(C)noc2C)cc1OCC`, the Potency result in assay [1], in assay [2] and in assay [4] was “inactive” in each case. The activation in assay [3] is 1.53% [at 17.1 µM, percent relative to cAMP agonist control]; in assay [6] it was 18% [at 30.8 µM]. Moreover, the activity change, negative = inhibition in assay [5] was -10.4% [at 30.8 µM].
`COCCNC(=O)CS(=O)Cc1nc(-c2ccc(Cl)cc2)oc1C` (stereo not given): the Potency entry in assay [1], in assay [2] and in assay [4] was “inactive” in each case. The activation in assay [3] is 3.09% [at 17.1 µM, percent relative to cAMP agonist control]; in assay [6], 14.9% [at 30.8 µM]. Further, the activity change, negative = inhibition in assay [5] was 7.48% [at 30.8 µM].
Consider `CC(C)(C)c1nc(-c2ccccc2)nc2c1OCCC2`, for which the Potency entry in assay [1], in assay [2], in assay [3], in assay [4], in assay [5] and in assay [6] was “inactive” each time.
On to `Cc1ccc(C(=O)ONc2ccc(N=NC(=O)c3ccccc3O)cc2)cc1`, for which the Potency in assay [1] was 7.57 µM (active). Also, the Potency result in assay [2], in assay [3], in assay [4], in assay [5] and in assay [6] was “inactive” throughout.
Consider `CCOc1c(O)ccc(/C=C2\SC(=S)NC2=O)c1[N+](=O)[O-]`, for which the Potency in assay [1] is 37.9 µM (active). Also, the Potency entry in assay [2], in assay [3], in assay [4], in assay [5] and in assay [6] was “inactive” each time.
In the case of `N#Cc1c(-c2ccccc2)nc(SCC(=O)Nc2ccc(OC(F)(F)Cl)cc2)[nH]c1=O`, the Potency is 67.5 µM (active) in assay [1] and 12 µM (active) in assay [4]. The Potency entry in assay [2], in assay [3], in assay [5] and in assay [6] was “inactive” each time.
In the case of `CC(=O)NC(CCS(C)(=O)=O)C(=O)Nc1cc(C)on1` (stereo not given), the Potency result in assay [1], in assay [2], in assay [3], in assay [4], in assay [5] and in assay [6] was “inactive” each time.
In the case of `O=C(COC(=O)c1ccc(O)cc1O)Nc1nnc(-c2ccccc2)o1`, the Potency result in assay [1], in assay [2], in assay [3], in assay [5] and in assay [6] was “inactive” in each case. The Potency in assay [4] is 84.9 µM (active).
`CCC(C)NC(=O)CS(=O)Cc1nc(-c2ccccc2C)oc1C` (stereo not given): the Potency entry in assay [1], in assay [2], in assay [3], in assay [4], in assay [5] and in assay [6] was “inactive” each time.
